From PubChem BioAssay AID1159580 (chemical genetic matrix, 2015)
Among all 5,500 compounds or so, about 2,000 (36%) were called active. Not shown: some 18% with an inconclusive outcome. Cut-off read from the data, not from the text of the source: active = normalized growth mostly below about 0.91 (no sharp cut-off); inconclusive = no clear call, values can overlap the other calls; inactive = mostly above about 0.92. Some of the results follow.

Test: chemical genetic growth profiling, strain panel (AID 1159580);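 note: tested at 20 µM; growth read once vehicle control cultures reached saturation at 30 °C; 1 = growth at the plate median or of vehicle wells; lower values mean less growth of the strain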
Settings: S. cerevisiae deletion strains, growth OD
[1] = locus YAR019C, strain CDC15, stronger effect = lower value
[2] = locus YBL105C, strain PKC1, stronger effect = lower value
[3] = locus YBR135W, strain CKS1, stronger effect = lower value
[4] = locus YBR136W, strain MEC1, stronger effect = lower value
[5] = locus YBR160W, strain CDC28, stronger effect = lower value
[6] = locus YDL017W, strain CDC7, stronger effect = lower value
[7] = locus YDL028C, strain MPS1, stronger effect = lower value
[8] = locus YDL101C, strain DUN1, stronger effect = lower value
[9] = locus YDL108W, strain KIN28, stronger effect = lower value
[10] = locus YDL132W, strain cdc53, stronger effect = lower value
[11] = locus YDL214C, strain PRR2, stronger effect = lower value
[12] = locus YDR052C, strain DBF4, stronger effect = lower value
[13] = locus YDR054C, strain cdc34, stronger effect = lower value
[14] = locus YDR226W, strain ADK1, stronger effect = lower value
[15] = locus YDR477W, strain SNF1, stronger effect = lower value
[16] = locus YER123W, strain YCK3, stronger effect = lower value
[17] = locus YER133W, strain GLC7, stronger effect = lower value
[18] = locus YFL009W, strain cdc4, stronger effect = lower value
[19] = locus YFL029C, strain CAK1, stronger effect = lower value
[20] = locus YFR003C, strain YPI1, stronger effect = lower value
[21] = locus YFR019W, strain FAB1, stronger effect = lower value
[22] = locus YFR028C, strain CDC14, stronger effect = lower value
[23] = locus YGR040W, strain KSS1, stronger effect = lower value
[24] = locus YGR052W, strain FMP48, stronger effect = lower value
[25] = locus YGR092W, strain DBF2, stronger effect = lower value
[26] = locus YHR030C, strain SLT2, stronger effect = lower value
[27] = locus YHR079C, strain IRE1, stronger effect = lower value
[28] = locus YHR082C, strain KSP1, stronger effect = lower value
[29] = locus YHR205W, strain SCH9, stronger effect = lower value
[30] = locus YIL147C, strain SLN1, stronger effect = lower value
[31] = locus YJL095W, strain BCK1, stronger effect = lower value
[32] = locus YJL157C, strain FAR1, stronger effect = lower value
[33] = locus YJR016C, strain ILV3, stronger effect = lower value
[34] = locus YJR066W, strain TOR1 (second series), stronger effect = lower value
[35] = locus YJR066W, strain TOR1, stronger effect = lower value
[36] = locus YKL048C, strain ELM1, stronger effect = lower value
[37] = locus YKL067W, strain YNK1, stronger effect = lower value
[38] = locus YKL101W, strain HSL1, stronger effect = lower value
[39] = locus YKL193C, strain SDS22, stronger effect = lower value
[40] = locus YKL203C, strain TOR2, stronger effect = lower value
[41] = locus YLR113W, strain HOG1, stronger effect = lower value
[42] = locus YLR403W, strain SFP1, stronger effect = lower value
[43] = locus YML070W, strain DAK1, stronger effect = lower value
[44] = locus YMR001C, strain CDC5, stronger effect = lower value
[45] = locus YMR205C, strain PFK2 (second series), stronger effect = lower value
[46] = locus YMR277W, strain FCP1, stronger effect = lower value
[47] = locus YNL006W, strain LST8, stronger effect = lower value
[48] = locus YNL020C, strain ARK1, stronger effect = lower value
[49] = locus YNL161W, strain CBK1, stronger effect = lower value
[50] = locus YNL183C, strain NPR1, stronger effect = lower value
[51] = locus YNL207W, strain RIO2, stronger effect = lower value
[52] = locus YNL222W, strain SSU72, stronger effect = lower value
[53] = locus YOL078W, strain AVO1, stronger effect = lower value
[54] = locus YOL136C, strain PFK27, stronger effect = lower value
[55] = locus YOR061W, strain CKA2, stronger effect = lower value
[56] = locus YOR119C, strain RIO1, stronger effect = lower value
[57] = locus YOR231W, strain MKK1, stronger effect = lower value
[58] = locus YOR329C, strain SCD5, stronger effect = lower value
[59] = locus YPL031C, strain PHO85, stronger effect = lower value
[60] = locus YPL153C, strain RAD53, stronger effect = lower value
[61] = locus YPL204W, strain HRR25, stronger effect = lower value
[62] = locus YPL209C, strain IPL1, stronger effect = lower value
[63] = locus YPL256C, strain CLN2, stronger effect = lower value
[64] = locus YPR025C, strain CCL1, stronger effect = lower value
[65] = locus YPR106W, strain ISR1, stronger effect = lower value
[66] = locus YPR111W, strain DBF20, stronger effect = lower value
[67] = strain NNK1, stronger effect = lower value
[68] = strain TSCII, stronger effect = lower value

Measured: normalized growth

CC(C)(Oc1ccc(C2CC2(Cl)Cl)cc1)C(=O)O (stereo not given)
inactive: locus YAL021C, strain ccr4, stronger effect = lower value 1 | locus YAL026C, strain drs2, stronger effect = lower value 1 | locus YAL030W, strain snc1, stronger effect = lower value 1 | locus YAL040C, strain CLN3, stronger effect = lower value 0.988 | locus YBL061C, strain skt5, stronger effect = lower value 0.997 | locus YBR009C, strain hhf1, stronger effect = lower value 0.995 | locus YBR023C, strain chs3, stronger effect = lower value 0.992 | locus YBR171W, strain sec66, stronger effect = lower value 0.996 | locus YBR231C, strain swc5, stronger effect = lower value 0.997 | locus YBR279W, strain paf1, stronger effect = lower value 1.02 | locus YCL011C, strain gbp2, stronger effect = lower value 1.01 | locus YCL016C, strain dcc1, stronger effect = lower value 0.992 | locus YCL061C, strain MRC1 (second series), stronger effect = lower value 0.988 | locus YCL061C, strain MRC1, stronger effect = lower value 0.99 | locus YCL069W, strain vba3, stronger effect = lower value 1.01 | locus YCR088W, strain abp1, stronger effect = lower value 0.997 | locus YDL005C, strain med2, stronger effect = lower value 0.998 | locus YDL040C, strain nat1, stronger effect = lower value 1 | locus YDR001C, strain nth1, stronger effect = lower value 1.01 | locus YDR069C, strain doa4, stronger effect = lower value 1 | locus YDR137W, strain rgp1, stronger effect = lower value 0.964 | locus YDR159W, strain sac3, stronger effect = lower value 0.997 | locus YDR195W, strain ref2 0.989 | locus YDR297W, strain sur2, stronger effect = lower value 0.998 | locus YDR334W, strain swr1, stronger effect = lower value 1 | locus YDR335W, strain msn5, stronger effect = lower value 1 | locus YDR392W, strain spt3, stronger effect = lower value 0.944 | locus YEL003W, strain gim4, stronger effect = lower value 1.02 | locus YEL037C, strain rad23, stronger effect = lower value 1.01 | locus YEL061C, strain CIN8 (second series), stronger effect = lower value 1.01 | locus YER002W, strain NOP16, stronger effect = lower value 0.962 | locus YER015W, strain faa2, stronger effect = lower value 0.994 | locus YER016W, strain bim1, stronger effect = lower value 1 | locus YER111C, strain swi4, stronger effect = lower value 0.998 | locus YER155C, strain BEM2 (second series), stronger effect = lower value 1 | locus YFR010W, strain ubp6, stronger effect = lower value 0.99 | locus YGL167C, strain pmr1, stronger effect = lower value 0.998 | locus YGL173C, strain kem1, stronger effect = lower value 1 | locus YGL227W, strain vid30, stronger effect = lower value 1 | locus YGL240W, strain doc1, stronger effect = lower value 1 | locus YGL253W, strain hxk2, stronger effect = lower value 1.01 | locus YHR013C, strain ard1, stronger effect = lower value 0.973 | locus YHR027C, strain rpn1, stronger effect = lower value 0.995 | locus YHR142W, strain chs7, stronger effect = lower value 1 | locus YJL092W, strain hpr5, stronger effect = lower value 1.01 | locus YJL095W, strain BCK1 (second series), stronger effect = lower value 0.997 | locus YJL115W, strain asf1, stronger effect = lower value 0.999 | locus YJL129C, strain trk1, stronger effect = lower value 0.987 | locus YJL154C, strain vps35, stronger effect = lower value 1.01 | locus YJL164C, strain tpk1, stronger effect = lower value 1 | locus YJL166W, strain qcr8, stronger effect = lower value 0.985 | locus YJL187C, strain SWE1, stronger effect = lower value 0.992 | locus YKL160W, strain elf1, stronger effect = lower value 0.978 | locus YKR026C, strain gcn3, stronger effect = lower value 0.997 | locus YKR091W, strain srl3, stronger effect = lower value 1 | locus YLL001W, strain dnm1, stronger effect = lower value 0.968 | locus YLL026W, stronger effect = lower value 1 | locus YLL041C, strain sdh2, stronger effect = lower value 1.01 | locus YLR027C, strain aat2, stronger effect = lower value 0.998 | locus YLR221C, strain rsa3, stronger effect = lower value 0.994 | locus YLR258W, strain gsy2, stronger effect = lower value 1 | locus YLR262C, strain YPT6 (second series), stronger effect = lower value 0.981 | locus YLR320W, strain mms22, stronger effect = lower value 0.976 | locus YLR342W, strain FKS1, stronger effect = lower value 1 | locus YLR357W, strain rsc2, stronger effect = lower value 1.01 | locus YLR370C, strain arc18, stronger effect = lower value 1 | locus YLR384C, strain iki3, stronger effect = lower value 1 | locus YML120C, strain ndi1, stronger effect = lower value 0.985 | locus YMR058W, strain fet3, stronger effect = lower value 1 | locus YMR125W, strain sto1, stronger effect = lower value 0.996 | locus YMR129W, stronger effect = lower value 0.996 | locus YMR205C, strain PFK2, stronger effect = lower value 0.973 | locus YMR231W, strain pep5, stronger effect = lower value 1 | locus YNL071W, strain lat1, stronger effect = lower value 0.998 | locus YNL153C, strain GIM3, stronger effect = lower value 1.01 | locus YNL175C, strain NOP13, stronger effect = lower value 0.98 | locus YNL197C, strain WHI3, stronger effect = lower value 1.08 | locus YNL209W, strain ssb2, stronger effect = lower value 1 | locus YNL224C, strain SQS1, stronger effect = lower value 0.99 | locus YNL248C, strain rpa49, stronger effect = lower value 1 | locus YNL322C, strain KRE1 (second series), stronger effect = lower value 0.984 | locus YNR049C, strain mso1, stronger effect = lower value 1 | locus YOR001W, strain rrp6, stronger effect = lower value 1.02 | locus YOR070C, strain gyp1, stronger effect = lower value 0.998 | locus YOR080W, strain dia2, stronger effect = lower value 0.988 | locus YOR083W, strain WHI5 (second series), stronger effect = lower value 1.01 | locus YOR083W, strain WHI5, stronger effect = lower value 0.977 | locus YOR106W, strain vam3, stronger effect = lower value 0.972 | locus YOR265W, strain rbl2, stronger effect = lower value 1 | locus YOR270C, strain vph1, stronger effect = lower value 0.99 | locus YOR290C, strain snf2, stronger effect = lower value 1.01 | locus YPL051W, strain arl3, stronger effect = lower value 0.994 | locus YPL078C, strain atp4, stronger effect = lower value 0.993 | locus YPL106C, strain sse1, stronger effect = lower value 0.951 | locus YPL240C, strain hsp82, stronger effect = lower value 1.01 | locus YPL241C, strain CIN2, stronger effect = lower value 0.984

O=[N+]([O-])c1ccc(Sc2ssc(=S)c2-c2ccccc2)nc1
inactive: [1] 0.922 | [2] 0.946 | [3] 0.943 | [4] 0.952 | [5] 0.947 | [6] 0.954 | [7] 0.953 | [8] 0.961 | [9] 0.953 | [10] 0.956 | [12] 0.968 | [13] 0.918 | [14] 1.01 | [18] 0.948 | [19] 0.922 | [20] 0.958 | [22] 0.97 | [25] 0.617 | [29] 0.782 | [30] 0.956 | locus YJL128C, strain PBS2, stronger effect = lower value 1.05 | [33] 0.951 | [36] 0.843 | [38] 0.791 | [39] 0.933 | [42] 0.703 | [44] 0.932 | [46] 0.961 | [47] 0.942 | [49] 0.929 | [51] 0.944 | [52] 0.934 | [53] 0.928 | [56] 0.728 | [58] 0.945 | [62] 0.945 | [64] 0.944 | [65] 0.999 | [66] 0.994 | [67] 0.956 | [68] 0.917
active: [11] 0.521 | [15] 0.651 | [16] 0.338 | [17] 0.512 | [21] 0.546 | [23] 0.673 | [24] 0.449 | [26] 0.159 | [27] 0.247 | [28] 0.471 | [31] 0.175 | [32] 0.485 | [34] 0.312 | [35] 0.327 | [37] 0.61 | [40] 0.674 | [41] 0.362 | locus YLR133W, strain CKI1, stronger effect = lower value 0.626 | [43] 0.371 | [45] 0.722 | [48] 0.624 | [50] 0.256 | locus YNL307C, strain MCK1 (second series), stronger effect = lower value 0.633 | [54] 0.376 | [55] 0.664 | [57] 0.229 | [59] 0.57 | [60] 0.537 | [61] 0.422 | [63] 0.3

O=C(NNc1ccc(I)cc1)c1cc(Cl)cc(Cl)c1
inactive: [1] 0.949 | [2] 0.965 | [3] 0.953 | [4] 0.953 | [5] 0.948 | [6] 0.961 | [7] 0.94 | [8] 0.987 | [9] 0.943 | [10] 0.95 | [11] 0.88 | [12] 0.952 | [13] 0.955 | [14] 0.929 | [15] 0.731 | [16] 0.651 | [17] 0.909 | [18] 0.938 | [19] 0.956 | [20] 0.967 | [22] 0.931 | [23] 0.809 | [24] 0.832 | [25] 0.78 | [27] 0.918 | [28] 0.848 | [29] 0.746 | [30] 0.955 | [31] 0.695 | [32] 0.94 | [33] 0.971 | [34] 0.865 | [35] 0.771 | [36] 0.889 | [37] 0.906 | [38] 0.842 | [39] 0.96 | [40] 0.926 | [42] 0.842 | [43] 0.849 | [44] 0.953 | [45] 0.904 | [46] 0.931 | [47] 0.972 | [48] 0.901 | [49] 0.97 | [50] 0.889 | [51] 0.963 | [52] 0.946 | [53] 0.955 | [54] 0.864 | [55] 0.715 | [56] 0.79 | [57] 0.884 | [58] 0.976 | [59] 0.81 | [60] 0.84 | [61] 0.832 | [62] 0.956 | [64] 0.959 | [65] 0.957 | [66] 0.929 | [67] 0.97 | [68] 0.946
active: [21] 0.767 | [26] 0.536 | [41] 0.498 | [63] 0.749
